From PMC4336329 (PLoS ONE, 2015)
In all, about 310,000 compounds went through this assay and about 14,000 (4.5%) showed an effect of 50% or more. The effect is printed as a negative number. This excerpt belongs to a sample that is enriched for strong results.

The compounds below were run against human ether-à-go-go-related gene (hERG) potassium channel (human, UniProt Q12809) (assay: primary screen, population patch clamp on CHO cells stably expressing hERG; higher = less effect of the substance).
Sequence of human ether-à-go-go-related gene (hERG) potassium channel (Q12809 whole entry, looked up): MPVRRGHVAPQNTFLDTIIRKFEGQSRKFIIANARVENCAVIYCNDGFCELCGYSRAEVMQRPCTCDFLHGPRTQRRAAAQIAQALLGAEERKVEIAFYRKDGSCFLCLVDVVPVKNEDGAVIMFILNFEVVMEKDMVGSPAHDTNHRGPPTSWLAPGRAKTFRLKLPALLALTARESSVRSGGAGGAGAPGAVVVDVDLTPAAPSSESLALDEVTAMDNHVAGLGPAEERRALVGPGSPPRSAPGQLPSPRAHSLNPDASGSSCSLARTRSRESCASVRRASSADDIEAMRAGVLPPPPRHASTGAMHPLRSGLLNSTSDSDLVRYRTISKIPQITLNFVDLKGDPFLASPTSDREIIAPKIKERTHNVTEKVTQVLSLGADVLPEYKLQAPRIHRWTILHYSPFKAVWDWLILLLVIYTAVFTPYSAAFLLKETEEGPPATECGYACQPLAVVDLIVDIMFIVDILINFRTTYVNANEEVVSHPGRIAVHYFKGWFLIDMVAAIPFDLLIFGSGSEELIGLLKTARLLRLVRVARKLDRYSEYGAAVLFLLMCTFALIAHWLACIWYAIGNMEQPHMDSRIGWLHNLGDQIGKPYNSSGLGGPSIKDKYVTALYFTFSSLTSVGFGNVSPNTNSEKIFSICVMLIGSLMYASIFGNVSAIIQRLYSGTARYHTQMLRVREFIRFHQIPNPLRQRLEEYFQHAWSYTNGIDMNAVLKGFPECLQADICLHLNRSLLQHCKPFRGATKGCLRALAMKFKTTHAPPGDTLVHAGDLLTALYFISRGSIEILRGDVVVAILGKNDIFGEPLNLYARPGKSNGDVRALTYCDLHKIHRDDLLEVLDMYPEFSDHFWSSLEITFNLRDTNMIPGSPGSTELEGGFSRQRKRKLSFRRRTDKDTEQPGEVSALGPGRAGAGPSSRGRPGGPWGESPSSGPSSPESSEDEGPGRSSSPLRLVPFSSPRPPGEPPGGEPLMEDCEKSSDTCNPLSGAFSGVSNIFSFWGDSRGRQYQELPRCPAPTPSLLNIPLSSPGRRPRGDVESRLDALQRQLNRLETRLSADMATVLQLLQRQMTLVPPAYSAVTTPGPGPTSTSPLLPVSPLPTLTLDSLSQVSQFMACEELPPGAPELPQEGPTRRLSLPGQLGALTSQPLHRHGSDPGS
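Also: peak tail current of the secondary pulse compared with the same well before compound.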

Row | Compound | hERG current change (%, negative = inhibition) at 10uM [%]
1 | COc1cccc(-c2ccc3ncnc(NCc4cccc(C)c4)c3c2)c1 | -0.57
2 | COC(=O)c1cc(C)sc1NC(=O)CN1CCN(C(=O)c2ccco2)CC1 | -30
3 | CC(=O)c1cccc(Nc2nc(-c3ccccc3)nc3ccccc23)c1.Cl | 26.9
4 | CC1CC(C)CN(CCC(=O)Nc2ccc3c(c2)CCC3)C1.Cl (centres unmarked) | -43.6
5 | CCCC(=O)Nc1ccc2c(c1)nc(CN1CCCC1)n2C | 11.7
6 | CCN(CC)CCN(C(=O)c1ccc(S(=O)(=O)N2CCCC2)cc1)c1nc2cc(C)cc(C)c2s1.Cl | -44.1
7 | CCN1CCN(P2(=O)C=C(c3ccccc3)OC(c3ccccc3)=C2)CC1 | -77.9
8 | COC(=O)c1cc2sc(Cl)cc2n1CC(=O)Nc1ccc(OC)c(OC)c1OC | -68.9
9 | Cc1ccc(CN(Cc2cccnc2)C(=S)Nc2cccc(Cl)c2C)cc1 | 8.32
10 | COc1ccccc1OCc1ccc(C(=O)NC(C)(C)C)o1 | 2.29
11 | COc1ccc(N(C(=O)c2snc(C(N)=O)c2N)C(C(=O)NC2CCCC2)c2cc(OC)ccc2OC)c(OC)c1 (centres unmarked) | 20.9
12 | Clc1ccc(CSc2nnc(CN3CCOCC3)n2-c2ccccc2)cc1Cl | -74.1
13 | CC(C)Cn1c(N)c(C(=O)COC(=O)c2ccc([N+](=O)[O-])o2)c(=O)n(C)c1=O | -69.5
14 | O=C(CSc1nc2nccnc2c(=O)n1Cc1cccs1)Nc1ccccc1F | -69.1
15 | CCN1C(=NCC(C)C)N[C@@H](CCc2ccccc2)[C@H](C(=O)NCC(C)C)[C@H]1C | -16.2
16 | NC(=O)c1ccc(NCc2ccco2)c([N+](=O)[O-])c1 | 6.16
17 | COC(=O)NCc1ccc(CNC(=O)OC)cc1 | 4.84
18 | COc1ccc(SC[C@H](Cc2ccccc2)N2CC[C@@H](NC(=O)OCc3ccccc3)CCC2=O)cc1 | -10.2
19 | CN(C)CCNC(=O)C(=O)Nc1ccc2c(c1)N(S(=O)(=O)c1cccs1)CCC2 | -2.98
20 | COc1ccc(NC(=O)c2ccc(CN3CCN(c4ccccc4)CC3)cc2)cc1 | -9.47
21 | CC(C)CCNC(=O)CN1N=C(c2ccc(Cl)cc2)CCC1=O | -15.8
22 | CC(C)(CC(=O)O)CC(=O)N1CCN(c2nc3ccc(Cl)cc3s2)CC1 | 14.2

Row | Compound | hERG current change (%, negative = inhibition) at 10uM [%]
23 | FC(F)(F)c1cc(-c2cccs2)nc(N2CCOCC2)n1 | 1.94
24 | CCCn1c(-c2cccc(F)c2)nc2c1c(=O)[nH]c(=O)n2Cc1ccccc1 | 17.5
25 | COc1ccc(-n2ncc3c2CC(C)(C)CC3NC(=O)c2ccc(OC)o2)cc1 (centres unmarked) | -50.2
26 | CCOc1ccc(S(=O)(=O)NC2CC2)cc1 | 4.15
27 | COc1ccc(CN2CCNCC2)cc1.Cl | 21.6
28 | O=C(c1ccc(-c2ccccc2)cc1)N1CCN(c2ccccn2)CC1 | -36.4
29 | CCOC(=O)c1ccc(NC(=O)CN2C(=O)NC3(CCCCCCC3)C2=O)cc1 | -7.35
30 | COc1ccccc1-c1nnc(NC(=O)C2=COCCO2)o1 | 14.3
31 | CC(C)NS(=O)(=O)c1ccc(NCCCn2ccnc2)c([N+](=O)[O-])c1 | -1.68
32 | O=C(COC(=O)c1cnccn1)c1ccc(Br)cc1 | 0.614
33 | O=C(COC(=O)COc1cccc(C(F)(F)F)c1)NC(=O)NC1CCCCC1 | -1.9
34 | COc1ccc2nc(NS(=O)(=O)c3ccc(NC(C)=O)cc3)sc2c1 | 14
35 | COc1ccc(N2CCN(C(=O)CCc3c[nH]c4ccccc34)CC2)cc1 | -10.2
36 | COc1ccc(NC(=O)NCCN2CCN(c3cccc(Cl)c3)CC2)cc1 | -31.6
37 | CCc1ccc(NC(=O)c2cc(C(C)C)on2)cc1 | -27.3
38 | O=C(Cc1cccs1)Nc1ccc(S(=O)(=O)N2CCCC2)cc1 | 10.6
39 | Cc1cc(Cl)ccc1C(=O)C1CCCN(C(=O)c2snnc2C)C1 (centres unmarked) | -56.1
40 | Cl.Cn1c(=N)n(CC(O)c2cccc3ccccc23)c2ccccc21 (centres unmarked) | -67
41 | CC(=O)Oc1ccc2c(C)c(CC(=O)N3CCN(C(=O)C4COc5ccccc5O4)CC3)c(=O)oc2c1C (centres unmarked) | -69.6
42 | COc1ccc(CN(C)CC(=O)NC(C)c2ccccc2)c(OC)c1 (centres unmarked) | -13.8
43 | CC12CCC(C(=O)Nc3ccccc3Cl)([C@H](Br)C1=O)C2(C)C (some centres unmarked) | 15.9
44 | Cc1ccc2[nH]c(=O)c(CN(CC3COCCO3)C(=O)Nc3ccccc3C)cc2c1 (centres unmarked) | 3.87
